# Data reported in PubChem BioAssay (EPA / NIEHS).
# Activity calls are given as the source filed them. Rule for the calls: active = hit-call score of the fitted dose curve at least 0.9, where 1 is the maximum; inactive = score below 0.9.
# Assays:
# Conditions in all cases: mRNA level, 48 h; actives raise or lower the signal
# [1] = read-out: catalase (CAT), CAT (gene 847); assay: LTEA_HepaRG_CAT: Life Technologies and Expression Analysis (LTEA) Assay for catalase (CAT) using HepaRG (AID 2283452)
# In short: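 HepaRG cells in serum-free induction medium, 0.5% DMSO vehicle, exposed 48 h in duplicate over 8 half-log concentrations from 100 uM. CAT mRNA measured by qRT-PCR, normalized to ACTB, GAPDH, POLR2A; bidirectional fit versus DMSO.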
# [2] = read-out: flavin-containing dimethylaniline monooxygenases 3 (FMO3), FMO3 (gene 2328); assay: LTEA_HepaRG_FMO3: Life Technologies and Expression Analysis (LTEA) Assay for flavin-containing dimethylaniline monooxygenases 3 (FMO3) using HepaRG (AID 2283453)
# In short: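 Differentiated HepaRG cells in serum-free induction medium, exposed 48 h in duplicate to 8 half-log concentrations up to 100 uM in 0.5% DMSO. FMO3 mRNA by qRT-PCR, normalized to ACTB, GAPDH, POLR2A; bidirectional fit vs DMSO.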
# [3] = read-out: Cytochrome P450 (CYP1A1), CYP1A1 (gene 1543); assay: LTEA_HepaRG_CYP1A1: Life Technologies and Expression Analysis (LTEA) Assay for Cytochrome P450 (CYP1A1) using HepaRG (AID 2283454)
# In short: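 CYP1A1 transcript levels measured by Fluidigm qRT-PCR against three housekeeping genes, 48 h after chemical dosing of human HepaRG cells (highest concentration 100 uM, half-log steps, 0.5% DMSO vehicle). Gain or loss of signal fitted relative to DMSO.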
# [4] = read-out: CFLAR gene, CFLAR (gene 8837); assay: LTEA_HepaRG_CFLAR: Life Technologies and Expression Analysis (LTEA) Assay for CFLAR gene using HepaRG (AID 2283455)
# In short: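 Differentiated HepaRG cells in serum-free induction medium were exposed 48 h in duplicate to eight half-log concentrations up to 100 uM in 0.5% DMSO; mRNA measured by TaqMan qRT-PCR, normalized to ACTB, GAPDH, POLR2A; bidirectional fitting versus DMSO.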
# [5] = read-out: Forkhead box O1 (FOXO1), FOXO1 (gene 2308); assay: LTEA_HepaRG_FOXO1: Life Technologies and Expression Analysis (LTEA) Assay for Forkhead box O1 (FOXO1) using HepaRG (AID 2283456)
# In short: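 Differentiated HepaRG cells, in serum-free induction medium with 0.5% DMSO, exposed 48 h in duplicate to 8-point half-log series from 100 uM. FOXO1 mRNA measured by TaqMan qRT-PCR, normalized to ACTB, GAPDH, POLR2A; bidirectional fit versus DMSO.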
# [6] = read-out: growth arrest and DNA damage 45 (GADD45A), GADD45A (gene 1647); assay: LTEA_HepaRG_GADD45A: Life Technologies and Expression Analysis (LTEA) Assay for growth arrest and DNA damage 45 (GADD45A) using HepaRG (AID 2283458)
# In short: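 Differentiated HepaRG cells exposed 48 h in serum-free induction medium to 8 concentrations, top 100 uM in half-log steps, 0.5% DMSO. GADD45A mRNA quantified by qRT-PCR, normalized to ACTB, GAPDH and POLR2A; bidirectional fit versus DMSO.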
# [7] = read-out: Forkhead box O3 (FOXO3), FOXO3 (gene 2309); assay: LTEA_HepaRG_FOXO3: Life Technologies and Expression Analysis (LTEA) Assay for Forkhead box O3 (FOXO3) using HepaRG (AID 2283459)
# In short: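 Differentiated human HepaRG cells, 48 h post-plating, exposed in duplicate for 48 h in serum-free induction medium; 8-point half-log series from 100 uM in 0.5% DMSO. FOXO3 mRNA by TaqMan qRT-PCR, normalized to ACTB/GAPDH/POLR2A; bidirectional fit versus DMSO.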
# [8] = read-out: ABC Transporter (ABCB1), ABCB1 (gene 5243); assay: LTEA_HepaRG_ABCB1: Life Technologies and Expression Analysis (LTEA) Assay for ABC Transporter (ABCB1) using HepaRG (AID 2283460)
# In short: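 HepaRG cells exposed in duplicate for 48 h in serum-free induction medium to eight half-log concentrations up to 100 uM in 0.5% DMSO. ABCB1 mRNA quantified by qRT-PCR, normalised to ACTB, GAPDH and POLR2A; fitted bidirectionally versus DMSO.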
# [9] = read-out: growth arrest and DNA damage 45 (GADD45B), GADD45B (gene 4616); assay: LTEA_HepaRG_GADD45B: Life Technologies and Expression Analysis (LTEA) Assay for growth arrest and DNA damage 45 (GADD45B) using HepaRG (AID 2283461)
# In short: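 Transcript level quantified by Fluidigm TaqMan qRT-PCR with three housekeeping genes for normalization, analyzed for up- or down-regulation against 0.5% DMSO. HepaRG cultures dosed 48 h at eight half-log concentrations up to 100 uM, duplicates.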
# [10] = read-out: ABC Transporter (ABCC3), ABCC3 (gene 8714); assay: LTEA_HepaRG_ABCC3: Life Technologies and Expression Analysis (LTEA) Assay for ABC Transporter (ABCC3) using HepaRG (AID 2283462)
# In short: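 Transcript level by TaqMan qRT-PCR, normalised to three housekeeping genes, fitted in both directions relative to vehicle. Chemicals tested in duplicate at eight half-log concentrations up to 100 uM for 48 h on HepaRG cells (0.5% DMSO).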
# [11] = read-out: ABC Transporter (ABCB11), ABCB11 (gene 8647); assay: LTEA_HepaRG_ABCB11: Life Technologies and Expression Analysis (LTEA) Assay for ABC Transporter (ABCB11) using HepaRG (AID 2283463)
# In short: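 Differentiated human HepaRG cells in serum-free induction medium, dosed in duplicate for 48 h. Eight-point half-log series from 100 uM in 0.5% DMSO; ABCB11 mRNA by qRT-PCR, normalized to ACTB, GAPDH, POLR2A, fitted bidirectionally versus DMSO.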
# [12] = read-out: ABC Transporter (ABCC2), ABCC2 (gene 1244); assay: LTEA_HepaRG_ABCC2: Life Technologies and Expression Analysis (LTEA) Assay for ABC Transporter (ABCC2) using HepaRG (AID 2283464)
# In short: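 Endpoint is ABCC2 transcript level from qRT-PCR, normalized to three housekeeping genes and fitted bidirectionally relative to DMSO. Human HepaRG cells received test chemical for 48 h at up to 100 uM (8 points, half-log steps, 0.5% DMSO), duplicate wells.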
# [13] = read-out: Broad substrate specificity ATP-binding cassette transporter ABCG2 (Homo sapiens) (UniProt Q9UNQ0); assay: LTEA_HepaRG_ABCG2: Life Technologies and Expression Analysis (LTEA) Assay for ABC Transporter (ABCG2) using HepaRG (AID 2283465)
# In short: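 Differentiated HepaRG cells were exposed for 48 h in serum-free induction medium to 8 half-log concentrations, top 100 uM, in 0.5% DMSO. ABCG2 mRNA was measured by qRT-PCR, normalized to ACTB, GAPDH and POLR2A, with bidirectional fitting versus DMSO.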
# [14] = read-out: ATP-citrate lyase (ACLY), ACLY (gene 47); assay: LTEA_HepaRG_ACLY: Life Technologies and Expression Analysis (LTEA) Assay for ATP-citrate lyase (ACLY) using HepaRG (AID 2283466)
# In short: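 Differentiated HepaRG cells exposed 48 h in serum-free induction medium to eight half-log concentrations up to 100 uM in 0.5% DMSO, duplicates. Transcript measured by Fluidigm TaqMan qRT-PCR, normalized to ACTB, GAPDH, POLR2A; bidirectional fit versus DMSO.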
# [15] = read-out: Peroxisomal acyl-coenzyme A oxidase 1 (ACOX1) gene, ACOX1 (gene 51); assay: LTEA_HepaRG_ACOX1: Life Technologies and Expression Analysis (LTEA) Assay for Peroxisomal acyl-coenzyme A oxidase 1 (ACOX1) gene using HepaRG (AID 2283467)
# In short: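 HepaRG cells, plated 48 h then switched to serum-free induction medium, were exposed in duplicate for 48 h to 8-point half-log concentrations up to 100 uM in 0.5% DMSO. ACOX1 mRNA was measured by qRT-PCR, normalized to ACTB/GAPDH/POLR2A, and fitted bidirectionally versus DMSO.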
# [16] = read-out: Alkaline Phosphatase, Placental (ALPP) gene, ALPP (gene 250); assay: LTEA_HepaRG_ALPP: Life Technologies and Expression Analysis (LTEA) Assay for Alkaline Phosphatase, Placental (ALPP) gene using HepaRG (AID 2283468)
# In short: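 ALPP transcript level, measured by qRT-PCR and normalized to three housekeeping genes (ACTB, GAPDH, POLR2A), after 48 h dosing of differentiated HepaRG in serum-free induction medium. Top concentration 100 uM with half-log dilutions (8 points, 0.5% DMSO, duplicates); bidirectional fitting relative to DMSO.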
# [17] = read-out: Bcl-2 (BAD) gene, BAD (gene 572); assay: LTEA_HepaRG_BAD: Life Technologies and Expression Analysis (LTEA) Assay for Bcl-2 (BAD) gene using HepaRG (AID 2283469)
# In short: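 Differentiated HepaRG cells were exposed in duplicate in 0.5% DMSO for 48 h to eight-point half-log concentrations up to 100 uM. BAD mRNA was measured by Fluidigm TaqMan qRT-PCR, normalized to ACTB, GAPDH and POLR2A, and fitted bidirectionally against DMSO.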
# [18] = read-out: Bcl-2 (BAX) gene, BAX (gene 581); assay: LTEA_HepaRG_BAX: Life Technologies and Expression Analysis (LTEA) Assay for Bcl-2 (BAX) gene using HepaRG (AID 2283470)
# In short: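 Differentiated HepaRG cells exposed 48 h in serum-free induction medium, eight half-log concentrations from 100 uM, in duplicate, 0.5% DMSO vehicle. BAX mRNA by TaqMan qRT-PCR, normalised to ACTB, GAPDH and POLR2A.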
# [19] = read-out: adenosine kinase (ADK) gene, ADK (gene 132); assay: LTEA_HepaRG_ADK: Life Technologies and Expression Analysis (LTEA) Assay for adenosine kinase (ADK) gene using HepaRG (AID 2283471)
# In short: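 HepaRG (human liver), 48 h chemical exposure, 8-pt half-log series, top 100 uM, 0.5% DMSO vehicle. Readout: ADK mRNA by qRT-PCR vs housekeeping genes; bidirectional curve fit relative to DMSO baseline.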
# Broad substrate specificity ATP-binding cassette transporter ABCG2 (Homo sapiens), sequence (Q9UNQ0 whole entry, looked up): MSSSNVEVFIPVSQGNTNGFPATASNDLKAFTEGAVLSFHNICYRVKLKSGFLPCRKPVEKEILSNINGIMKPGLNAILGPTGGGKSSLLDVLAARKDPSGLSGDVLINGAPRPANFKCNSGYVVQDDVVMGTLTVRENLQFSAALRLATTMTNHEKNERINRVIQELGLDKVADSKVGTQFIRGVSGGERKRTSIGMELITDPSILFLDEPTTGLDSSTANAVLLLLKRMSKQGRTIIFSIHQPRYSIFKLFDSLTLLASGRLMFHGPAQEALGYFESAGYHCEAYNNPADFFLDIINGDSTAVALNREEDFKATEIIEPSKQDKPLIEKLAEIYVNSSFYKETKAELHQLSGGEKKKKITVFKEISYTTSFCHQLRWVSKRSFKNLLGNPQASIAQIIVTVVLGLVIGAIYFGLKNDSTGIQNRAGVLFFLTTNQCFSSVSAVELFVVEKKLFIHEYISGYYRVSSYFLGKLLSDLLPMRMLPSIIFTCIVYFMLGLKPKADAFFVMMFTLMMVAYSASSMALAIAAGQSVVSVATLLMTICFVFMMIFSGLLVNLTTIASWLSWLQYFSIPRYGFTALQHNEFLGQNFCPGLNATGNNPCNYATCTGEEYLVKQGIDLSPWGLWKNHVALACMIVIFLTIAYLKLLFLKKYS
compound,measurement,setting,value
N#CC(Br)Br,outcome,[1],inactive
same,outcome,[2],inactive
same,outcome,[3],inactive
same,outcome,[4],inactive
same,outcome,[5],inactive
same,outcome,[6],inactive
same,outcome,[7],inactive
same,outcome,[8],inactive
same,outcome,[9],inactive
same,outcome,[10],inactive
same,outcome,[11],inactive
same,outcome,[12],inactive
same,outcome,[13],inactive
same,outcome,[14],inactive
same,outcome,[15],inactive
same,outcome,[16],inactive
same,outcome,[17],inactive
same,outcome,[18],inactive
same,outcome,[19],inactive
ClC1=C(Cl)[C@]2(Cl)[C@H]3[C@H]([C@@H]4C=C[C@H]3C4)[C@@]1(Cl)C2(Cl)Cl,outcome,[1],inactive
same,outcome,[2],inactive
same,AC50,[3],38.3 µM (active)
same,outcome,[4],inactive
same,outcome,[5],inactive
same,outcome,[6],inactive
same,outcome,[7],inactive
same,outcome,[8],inactive
same,outcome,[9],inactive
same,outcome,[10],inactive
same,outcome,[11],inactive
same,AC50,[13],9.92 µM (active)
same,outcome,[14],inactive
same,outcome,[15],inactive
same,outcome,[16],inactive
same,outcome,[17],inactive
same,outcome,[18],inactive
same,outcome,[19],inactive
Cc1ccc(N)c(N)c1,outcome,[1],inactive
same,outcome,[2],inactive
same,AC50,[3],40.2 µM (active)
same,outcome,[4],inactive
same,outcome,[5],inactive
same,outcome,[6],inactive
same,outcome,[7],inactive
same,outcome,[8],inactive
same,outcome,[9],inactive
same,outcome,[11],inactive
same,outcome,[12],inactive
same,outcome,[13],inactive
same,outcome,[14],inactive
same,outcome,[15],inactive
same,outcome,[16],inactive
same,outcome,[17],inactive
same,outcome,[18],inactive
same,outcome,[19],inactive
Nc1ccc(Cc2ccc(N)cc2)cc1,outcome,[1],inactive
same,outcome,[2],inactive
same,AC50,[3],32.3 µM (active)
same,outcome,[4],inactive
same,outcome,[5],inactive
same,outcome,[6],inactive
same,outcome,[7],inactive
same,outcome,[8],inactive
same,outcome,[9],inactive
same,outcome,[10],inactive
same,outcome,[11],inactive
same,outcome,[12],inactive
same,outcome,[13],inactive
same,outcome,[14],inactive
same,outcome,[15],inactive
same,outcome,[16],inactive
same,outcome,[17],inactive
same,outcome,[18],inactive
same,outcome,[19],inactive
